The values below come from PubChem BioAssay AID624161 (National Center for Advancing Translational Sciences (NCATS), 2012).

SMILES strings stand for the structures. This is one part of the list. Records with an inconclusive call do not appear. Calls of active or inactive are those of the source. The call rests on the fitted dose curve; in most records, active means well fitted inhibition curve with a large enough effect; inconclusive means small, poorly fitted or top-dose-only effect; inactive means no such curve, though single readings can be large or run the other way.
Potency means the concentration at half of the fitted maximal effect.

This experiment deals with Histone-lysine N-methyltransferase 2A (Homo sapiens) (UniProt Q03164). Put plainly: qHTS Fluorescence Polarization (FP) Assay for Inhibitors of MLL CXXC domain - DNA interaction: Texas Red FP. Further: nearly all actives have a fitted effect of over 75% in size. To be noted: MLL CXXC-DNA binding; series mostly up to 345 µM. The source says: The MLL (Mixed Lineage Luekemia) gene is involved in chromosomal translocation that results in either acute lymphoid leukemia (ALL) or acute myeloid leukemia (AML). Chromasomal translocation of MLL gene is responsible for the fusion of N-terminal MLL to more than 60 different partner genes in frame. Many of the MLL partner genes contain transcription activation domains or function as transcriptional activators. Despite the heterogeneity of fusion partners, the N-terminus of MLL fusion proteins always consists of the N-terminal menin binding motif and the CXXC domain. The MLL-CXXC domain specifically recognizes unmethylated CpG sequences of the HOX-A gene. Disruption of the MLL-CXXC and HOX-A gene interaction leads to down regulation of HOX-A gene expression and may potentially reverse leukemogenesis. We have miniaturized and optimized an in-vitro assay to screen for inhibitors of the MLL-CXXC domain and HOX-A DNA interaction, which could have utility in MLL fusion leukemias.
Sequence of Histone-lysine N-methyltransferase 2A (Homo sapiens) (Q03164 whole entry, looked up, the tested form may be a part): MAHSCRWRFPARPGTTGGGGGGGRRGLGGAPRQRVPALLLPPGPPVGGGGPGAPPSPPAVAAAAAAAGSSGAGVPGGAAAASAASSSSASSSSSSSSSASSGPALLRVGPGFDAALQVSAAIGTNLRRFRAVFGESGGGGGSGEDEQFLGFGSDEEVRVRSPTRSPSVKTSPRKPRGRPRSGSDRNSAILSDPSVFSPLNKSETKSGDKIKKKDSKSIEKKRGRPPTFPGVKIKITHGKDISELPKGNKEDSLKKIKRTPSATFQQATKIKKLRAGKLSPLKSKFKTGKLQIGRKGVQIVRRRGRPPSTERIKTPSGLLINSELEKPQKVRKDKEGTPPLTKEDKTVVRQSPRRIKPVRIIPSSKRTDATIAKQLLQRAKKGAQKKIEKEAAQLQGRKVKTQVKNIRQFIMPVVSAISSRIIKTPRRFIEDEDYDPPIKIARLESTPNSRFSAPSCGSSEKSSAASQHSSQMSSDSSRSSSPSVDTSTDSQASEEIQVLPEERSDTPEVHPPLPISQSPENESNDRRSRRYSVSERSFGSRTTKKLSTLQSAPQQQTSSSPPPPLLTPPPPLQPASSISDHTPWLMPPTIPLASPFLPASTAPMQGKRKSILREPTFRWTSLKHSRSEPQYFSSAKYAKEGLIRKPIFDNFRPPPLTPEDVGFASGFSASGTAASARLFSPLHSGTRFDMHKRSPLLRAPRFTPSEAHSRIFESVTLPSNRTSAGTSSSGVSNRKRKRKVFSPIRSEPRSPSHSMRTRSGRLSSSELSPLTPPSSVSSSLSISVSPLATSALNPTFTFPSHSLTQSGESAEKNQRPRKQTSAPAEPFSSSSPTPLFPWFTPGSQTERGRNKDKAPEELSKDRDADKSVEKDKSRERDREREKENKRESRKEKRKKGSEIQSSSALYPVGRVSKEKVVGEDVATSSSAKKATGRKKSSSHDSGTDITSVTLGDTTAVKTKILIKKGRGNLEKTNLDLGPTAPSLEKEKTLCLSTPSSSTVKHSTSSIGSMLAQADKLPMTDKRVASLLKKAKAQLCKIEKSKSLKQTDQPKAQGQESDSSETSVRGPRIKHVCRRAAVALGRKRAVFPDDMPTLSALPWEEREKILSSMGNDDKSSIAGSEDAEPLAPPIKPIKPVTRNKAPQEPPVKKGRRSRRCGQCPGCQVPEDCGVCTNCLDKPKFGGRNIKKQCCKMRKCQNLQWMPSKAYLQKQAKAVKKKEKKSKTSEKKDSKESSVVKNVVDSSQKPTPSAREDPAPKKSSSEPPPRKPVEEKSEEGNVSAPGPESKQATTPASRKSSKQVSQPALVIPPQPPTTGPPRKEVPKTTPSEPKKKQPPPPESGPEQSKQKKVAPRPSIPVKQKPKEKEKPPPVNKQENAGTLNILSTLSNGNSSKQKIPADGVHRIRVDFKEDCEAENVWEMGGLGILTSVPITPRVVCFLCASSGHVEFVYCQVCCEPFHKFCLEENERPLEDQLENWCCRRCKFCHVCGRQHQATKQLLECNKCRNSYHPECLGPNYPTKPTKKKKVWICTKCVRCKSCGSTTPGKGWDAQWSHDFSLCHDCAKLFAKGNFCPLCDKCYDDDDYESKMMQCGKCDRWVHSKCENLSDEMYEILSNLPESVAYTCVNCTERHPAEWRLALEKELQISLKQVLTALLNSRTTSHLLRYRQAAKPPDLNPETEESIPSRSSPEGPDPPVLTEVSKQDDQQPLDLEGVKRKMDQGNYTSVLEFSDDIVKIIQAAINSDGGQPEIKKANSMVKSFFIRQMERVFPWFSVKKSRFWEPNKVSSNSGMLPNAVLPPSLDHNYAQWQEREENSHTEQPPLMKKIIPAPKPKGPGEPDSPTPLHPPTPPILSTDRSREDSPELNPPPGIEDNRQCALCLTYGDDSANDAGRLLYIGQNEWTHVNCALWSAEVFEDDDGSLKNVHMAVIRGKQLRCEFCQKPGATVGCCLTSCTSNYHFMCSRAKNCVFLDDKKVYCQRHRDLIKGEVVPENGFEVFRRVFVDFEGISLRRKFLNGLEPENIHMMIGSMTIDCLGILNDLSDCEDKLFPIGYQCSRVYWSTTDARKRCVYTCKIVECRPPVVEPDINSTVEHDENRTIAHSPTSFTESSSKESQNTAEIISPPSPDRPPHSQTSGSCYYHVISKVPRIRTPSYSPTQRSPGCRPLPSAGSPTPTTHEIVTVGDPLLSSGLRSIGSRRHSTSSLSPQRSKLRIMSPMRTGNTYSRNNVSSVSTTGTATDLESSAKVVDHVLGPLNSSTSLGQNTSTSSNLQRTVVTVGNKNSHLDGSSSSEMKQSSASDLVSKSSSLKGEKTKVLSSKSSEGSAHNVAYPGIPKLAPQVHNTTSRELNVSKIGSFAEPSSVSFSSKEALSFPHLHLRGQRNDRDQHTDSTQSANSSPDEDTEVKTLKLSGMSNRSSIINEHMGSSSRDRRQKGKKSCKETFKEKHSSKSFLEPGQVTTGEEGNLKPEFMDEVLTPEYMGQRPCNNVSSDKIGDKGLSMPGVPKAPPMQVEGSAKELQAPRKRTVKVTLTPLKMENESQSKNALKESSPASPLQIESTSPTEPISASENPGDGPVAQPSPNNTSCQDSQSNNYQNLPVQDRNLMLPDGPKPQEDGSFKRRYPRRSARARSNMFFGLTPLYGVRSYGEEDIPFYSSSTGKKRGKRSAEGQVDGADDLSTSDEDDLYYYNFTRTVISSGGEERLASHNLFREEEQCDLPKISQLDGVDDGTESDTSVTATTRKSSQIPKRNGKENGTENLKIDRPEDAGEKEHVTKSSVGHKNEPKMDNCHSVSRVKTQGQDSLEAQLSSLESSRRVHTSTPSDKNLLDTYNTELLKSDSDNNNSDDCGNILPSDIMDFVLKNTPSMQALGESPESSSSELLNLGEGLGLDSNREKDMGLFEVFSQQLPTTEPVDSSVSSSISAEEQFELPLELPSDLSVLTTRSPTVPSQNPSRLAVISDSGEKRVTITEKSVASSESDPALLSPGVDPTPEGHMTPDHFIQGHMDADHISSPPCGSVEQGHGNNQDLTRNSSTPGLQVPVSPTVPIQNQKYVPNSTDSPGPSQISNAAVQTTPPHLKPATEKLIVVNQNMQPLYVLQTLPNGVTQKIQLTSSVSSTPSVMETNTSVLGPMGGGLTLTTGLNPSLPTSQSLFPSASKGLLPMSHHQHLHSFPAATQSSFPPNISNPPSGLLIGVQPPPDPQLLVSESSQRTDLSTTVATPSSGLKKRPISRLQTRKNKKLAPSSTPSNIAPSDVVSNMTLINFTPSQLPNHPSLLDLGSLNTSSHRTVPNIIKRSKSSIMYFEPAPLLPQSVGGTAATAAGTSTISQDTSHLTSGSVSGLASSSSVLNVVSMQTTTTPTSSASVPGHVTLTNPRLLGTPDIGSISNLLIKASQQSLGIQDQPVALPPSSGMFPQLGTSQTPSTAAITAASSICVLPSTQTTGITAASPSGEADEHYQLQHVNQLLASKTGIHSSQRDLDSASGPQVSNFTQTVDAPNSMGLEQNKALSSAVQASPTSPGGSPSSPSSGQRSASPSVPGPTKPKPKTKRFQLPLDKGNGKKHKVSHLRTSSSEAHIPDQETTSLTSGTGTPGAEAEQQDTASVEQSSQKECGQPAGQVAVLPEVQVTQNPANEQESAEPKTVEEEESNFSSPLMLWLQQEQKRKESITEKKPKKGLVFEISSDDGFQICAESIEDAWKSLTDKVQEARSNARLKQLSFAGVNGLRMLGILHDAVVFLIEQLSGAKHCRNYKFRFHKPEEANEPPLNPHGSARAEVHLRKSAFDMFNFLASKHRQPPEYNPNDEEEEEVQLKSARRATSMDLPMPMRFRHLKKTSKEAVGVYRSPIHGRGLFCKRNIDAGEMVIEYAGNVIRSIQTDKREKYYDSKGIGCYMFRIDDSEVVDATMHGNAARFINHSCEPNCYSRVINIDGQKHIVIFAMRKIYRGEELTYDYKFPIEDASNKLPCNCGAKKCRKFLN
This is a hit validation assay that tests this hits identified in the primary screen in this secondary screen, using a Texas Red FP as a read-out.
NIH Molecular Libraries Probe Production Network [MLPCN]
NIH Chemical Genomics Center [NCGC]
PI Name: John Bushweller, University of Virgina
The affinity purified MLL-CXXC domain, unlabeled HOX-A9 DNA strand, Texas Red (FLSN) labeled HOX-A9 DNA strand were kindly supplied by the laboratory of Dr. John Bushweller, University of Virginia. All reagents were stored in single use aliquots at -80C.
Assay buffer: 50 mM TRIS-HCl pH 7.5, 50 mM NaCl, 1 mM DTT. Add 0.05% BSA prior to reaction setup.
1.Dispense 1 ul of a 7 uM MLL-CXXC solution prepared in assay buffer into column 1-48.
2.Transfer 23 nl of compounds and unlabeled HOX-A9 per well.
3.Incubate for 5 minutes at ambient.
4.Dispense 1ul of a 50 nM TR-HOX-A9 solution prepared in assay buffer into columns 1-48
5.Centrifuge for 30 seconds at 1000 RPM.
6.Incubate for 30 minutes at ambient.
7.Read using the Envision reader fluorescent polarization protocol.
Turning to `COc1cc(/C=C2/C(=O)NN(c3ccc(F)cc3)C2=O)cc([N+](=O)[O-])c1O`, the Potency is 126 µM (active). In the case of `COc1ccc(-c2onc3ccc(C(C)=O)cc23)cc1`, the Potency entry was “inactive”.

For `O=C1NN(c2ccccc2)C(=O)/C1=C/c1ccc(-c2cccc(C(=O)O)c2)o1`, the Potency is 126 µM (active). For `CCOC(=O)/C(N=Nc1cc(C(=O)O)cc(C(=O)O)c1)=C(\O)CCl` the value was 142 µM (active); for `COc1ccc(S(=O)(=O)/N=C2\C=C(NS(=O)(=O)c3ccccc3)C(=O)c3ccccc32)cc1`, “inactive”.
